Measurements taken from PubChem BioAssay (NCATS).
Inconclusive results are not listed. Calls of active or inactive are those of the source. The call rests on the fitted dose curve; in most records, active means well fitted curve in the direction sought with a large enough effect; inconclusive means small, poorly fitted or top-dose-only effect, or another doubt; inactive means no such curve, though single readings can be large; an effect the other way counts as inactive or inconclusive.

Assays:
[1] = Quantitative High-Throughput drug screen in 47 multiple myeloma cell lines against the NCATS MIPE library collection: KMM1_JCRB cell viability assay (AID 1918960); conditions: KMM1 myeloma viability, CellTiter-Glo ATP luminescence, 48 h; series mostly up to 45.8 µM; further: nearly all actives have a fitted effect of over 30% in size; further: potency means the concentration at half of the fitted maximal effect
How it was run: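 500 cells/well; MIPE 4.0 library pinned in; 48 h, 37 °C, 5% CO2; CellTiter-Glo ATP luminescence. Controls: DMSO = 100% viability, medium only = 0%.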

[2] = Quantitative High-Throughput drug screen in 47 multiple myeloma cell lines against the NCATS MIPE library collection: INA6_PLB cell viability assay (AID 1918965; further: nearly all actives have a fitted effect of over 55% in size; further: potency means the concentration at half of the fitted maximal effect); conditions: INA6 myeloma viability, CellTiter-Glo ATP luminescence, 48 h; series mostly up to 45.8 µM
How it was run: (§1)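 Relative luminescence from CellTiter-Glo served as the viability signal, referenced to DMSO-treated (100%) and cell-free medium (0%) controls. Treatment lasted 48 hours at 37C with 500 cells per well.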

[3] = Quantitative High-Throughput drug screen in 47 multiple myeloma cell lines against the NCATS MIPE library collection: JJN3_DSMZ cell viability assay (AID 1918966; further: potency means the concentration at half of the fitted maximal effect; nearly all actives have a fitted effect of over 50% in size); conditions: JJN3 myeloma cells viability, CellTiter-Glo ATP, 48 h; series mostly up to 45.8 µM
How it was run: (§2)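 Primary qHTS used for cherry-picking: cells at 500/well, library compounds for 48 h (37C, 5% CO2), luminescent ATP assay.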

[4] = Quantitative High-Throughput drug screen in 47 multiple myeloma cell lines against the NCATS MIPE library collection: Karpas25_ECACC cell viability assay (AID 1918968; further: nearly all actives have a fitted effect of over 35% in size; further: potency means the concentration at half of the fitted maximal effect); conditions: Karpas25 myeloma viability, CellTiter-Glo ATP, 48 h; series mostly up to 45.8 µM
How it was run: as §2

[5] = Quantitative High-Throughput drug screen in 47 multiple myeloma cell lines against the NCATS MIPE library collection: KMS27_JCRB cell viability assay (AID 1918970); conditions: KMS27 myeloma cells, CellTiter-Glo ATP viability, 48 h; viability (% of DMSO): at 45.8 µM (top of the series); further: nearly all actives have a fitted effect of over 30% in size; further: potency means the concentration at half of the fitted maximal effect
How it was run: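 Luminescent ATP read-out (CellTiter-Glo, 5 min at room temperature) after 48 h compound exposure of 500 KMS27_JCRB cells per well; DMSO wells define full viability and media-only wells zero.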

[6] = Quantitative High-Throughput drug screen in 47 multiple myeloma cell lines against the NCATS MIPE library collection: KMS12BM_JCRB cell viability assay (AID 1918971); conditions: KMS12BM myeloma viability, CellTiter-Glo ATP, 48 h; series mostly up to 45.8 µM; further: nearly all actives have a fitted effect of over 35% in size; further: potency means the concentration at half of the fitted maximal effect
How it was run: as §1

[7] = Quantitative High-Throughput drug screen in 47 multiple myeloma cell lines against the NCATS MIPE library collection: KMS26_JCRB cell viability assay (AID 1918975); conditions: KMS26 myeloma cells viability, CellTiter-Glo ATP, 48 h; series mostly up to 45.8 µM; further: nearly all actives have a fitted effect of over 45% in size; further: potency means the concentration at half of the fitted maximal effect
How it was run: as §1

[8] = Quantitative High-Throughput drug screen in 47 multiple myeloma cell lines against the NCATS MIPE library collection: MMM1_PLB cell viability assay (AID 1918976); conditions: MMM1 myeloma cells viability, CellTiter-Glo, 48 h; series mostly up to 45.8 µM; further: nearly all actives have a fitted effect of over 35% in size; further: potency means the concentration at half of the fitted maximal effect
How it was run: (§3)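 Readout: median RLU from CellTiter-Glo after 5 min at room temperature. Preceding step was 48 h drug treatment of 500 cells/well at 37 °C, 5% CO2, with DMSO-only and media-only control wells.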

[9] = Quantitative High-Throughput drug screen in 47 multiple myeloma cell lines against the NCATS MIPE library collection: NCIH929_DSMZ cell viability assay (AID 1918978); conditions: NCI-H929 myeloma viability, CellTiter-Glo ATP, 48 h; series mostly up to 45.8 µM; further: nearly all actives have a fitted effect of over 35% in size; further: potency means the concentration at half of the fitted maximal effect
How it was run: as §3

[10] = Quantitative High-Throughput drug screen in 47 multiple myeloma cell lines against the NCATS MIPE library collection: JIM3_ECACC cell viability assay (AID 1918963; further: nearly all actives have a fitted effect of over 35% in size; further: potency means the concentration at half of the fitted maximal effect); conditions: JIM3 myeloma viability, CellTiter-Glo ATP, 48 h; series mostly up to 45.8 µM
How it was run: as §1

[11] = Quantitative High-Throughput drug screen in 47 multiple myeloma cell lines against the NCATS MIPE library collection: H1112_PLB cell viability assay (AID 1918967; further: nearly all actives have a fitted effect of over 30% in size; further: potency means the concentration at half of the fitted maximal effect); conditions: H1112 myeloma cells viability, ATP luminescence, 48 h; series mostly up to 45.8 µM
How it was run: as §2

[12] = Quantitative High-Throughput drug screen in 47 multiple myeloma cell lines against the NCATS MIPE library collection: KMS20_JCRB cell viability assay (AID 1918973); conditions: CellTiter-Glo ATP, 48 h; series mostly up to 45.8 µM; further: potency means the concentration at half of the fitted maximal effect; nearly all actives have a fitted effect of over 45% in size
How it was run: as §2

[13] = Quantitative High-Throughput drug screen in 47 multiple myeloma cell lines against the NCATS MIPE library collection: Karpas417_ECACC cell viability assay (AID 1918961); conditions: Karpas417 myeloma viability, CellTiter-Glo ATP luminescence, 48 h; viability (% of DMSO): at 45.8 µM (top of the series)
How it was run: as §1

[14] = Quantitative High-Throughput drug screen in 47 multiple myeloma cell lines against the NCATS MIPE library collection: KMS12PE_JCRB cell viability assay (AID 1918972); conditions: KMS12PE myeloma viability, CellTiter-Glo ATP, 48 h; series mostly up to 45.8 µM; further: nearly all actives have a fitted effect of over 30% in size
How it was run: as §1

[15] = Quantitative High-Throughput drug screen in 47 multiple myeloma cell lines against the NCATS MIPE library collection: KHM11_PLB cell viability assay (AID 1918962); conditions: KHM11 myeloma cell viability, CellTiter-Glo ATP luminescence, 48 h; series mostly up to 45.8 µM; further: nearly all actives have a fitted effect of over 35% in size; further: potency means the concentration at half of the fitted maximal effect
How it was run: as §1

[16] = Quantitative High-Throughput drug screen in 47 multiple myeloma cell lines against the NCATS MIPE library collection: MOLP8_DSMZ cell viability assay (AID 1918977); conditions: MOLP8 myeloma viability, CellTiter-Glo ATP luminescence, 48 h; series mostly up to 45.8 µM; further: nearly all actives have a fitted effect of over 45% in size; further: potency means the concentration at half of the fitted maximal effect
How it was run: as §3

[17] = Quantitative High-Throughput drug screen in 47 multiple myeloma cell lines against the NCATS MIPE library collection: KMS21BM_JCRB cell viability assay (AID 1918974); conditions: ATP luminescence, 48 h; viability: at 45.8 µM (top of the series); further: potency means the concentration at half of the fitted maximal effect
How it was run: as §2

[18] = Quantitative High-Throughput drug screen in 47 multiple myeloma cell lines against the NCATS MIPE library collection: Karpas620_DSMZ cell viability assay (AID 1918959); conditions: Karpas620 myeloma viability, CellTiter-Glo ATP luminescence, 48 h; series mostly up to 45.8 µM; further: nearly all actives have a fitted effect of over 30% in size
How it was run: as §1

CS(=O)(=O)N1CCc2c(-c3cnc(N)nc3)nc(N3CCOCC3)nc21
Potency [1]: 0.0662 µM (active) | Potency [2]: 1.48 µM (active) | Potency [3]: 0.59 µM (active) | Potency [4]: 0.105 µM (active) | Potency [5]: 0.0235 µM (active) | Potency [6]: 0.935 µM (active) | Potency [7]: 0.132 µM (active) | Potency [8]: 0.148 µM (active) | Potency [9]: 0.0209 µM (active)

Cc1cnc(Nc2ccc(CN3CCOCC3)cc2)nc1Nc1cccc(S(=O)(=O)NC(C)(C)C)c1
Potency [10]: 2.64 µM (active) | Potency [2]: 0.372 µM (active) | Potency [3]: 6.62 µM (active) | Potency [11]: 3.32 µM (active) | Potency [4]: 1.32 µM (active) | Potency [6]: 3.32 µM (active) | Potency [12]: 2.64 µM (active) | Potency [7]: 13.2 µM (active) | Potency [8]: 10.5 µM (active) | Potency [9]: 1.66 µM (active)

CC1(C)[C@H](O[C@H]2O[C@H](C(=O)O)[C@@H](O)[C@H](O)[C@H]2O[C@@H]2O[C@H](C(=O)O)[C@@H](O)[C@H](O)[C@H]2O)CC[C@@]2(C)[C@H]1CC[C@]1(C)[C@H]2C(=O)C=C2[C@H]3C[C@@](C)(C(=O)O)CC[C@]3(C)CC[C@]21C
Potency [1]: inactive | Potency [13]: inactive | Potency [10]: inactive | Potency [11]: inactive | Potency [4]: inactive | Potency [5]: inactive | Potency [6]: inactive | Potency [14]: inactive | Potency [7]: inactive | Potency [9]: inactive

FC(F)c1nc2ccccc2n1-c1nc(N2CCOCC2)nc(N2CCOCC2)n1
Potency [15]: 0.469 µM (active) | Potency [10]: 0.372 µM (active) | Potency [2]: 0.296 µM (active) | Potency [3]: 0.743 µM (active) | Potency [4]: 0.0935 µM (active) | Potency [5]: 0.105 µM (active) | Potency [6]: 1.66 µM (active) | Potency [12]: 0.332 µM (active) | Potency [7]: 0.743 µM (active) | Potency [8]: 0.526 µM (active) | Potency [16]: 0.132 µM (active) | Potency [9]: 0.105 µM (active)

COc1cc(C(C)C)c(Oc2cnc(NC(CO)CO)nc2N)cc1I
Potency [2]: inactive | Potency [11]: inactive | Potency [4]: 18.7 µM (active) | Potency [6]: inactive | Potency [17]: 0.662 µM (active) | Potency [7]: 2.64 µM (active) | Potency [16]: inactive | Potency [9]: inactive

CC(C)n1cnc2c(NCCc3ccc(O)cc3)nc(-c3csc4ccccc34)nc21
Potency [1]: inactive | Potency [11]: 13.2 µM (active) | Potency [4]: 4.18 µM (active) | Potency [12]: 7.43 µM (active) | Potency [7]: 11.8 µM (active)

NC1=N[C@H]2[C@H](CS[C@H]2CCCCC(=O)O)N1
Potency [1]: inactive | Potency [15]: inactive | Potency [10]: inactive | Potency [2]: inactive | Potency [11]: inactive | Potency [4]: inactive | Potency [5]: inactive | Potency [6]: inactive | Potency [14]: inactive | Potency [7]: inactive | Potency [9]: inactive

O=C(NC1CC1)c1cccc(-c2ccc3c(NC(=O)C4CC4)n[nH]c3c2)c1
Potency [18]: inactive | Potency [10]: 11.8 µM (active) | Potency [2]: 5.26 µM (active) | Potency [11]: 6.62 µM (active) | Potency [6]: 8.33 µM (active) | Potency [14]: inactive | Potency [7]: 2.64 µM (active) | Potency [9]: 16.6 µM (active)

NS(=O)(=O)OC[C@@H]1C[C@@H](n2ccc3c(N[C@H]4CCc5ccccc54)ncnc32)C[C@H]1O
Potency [13]: inactive | Potency [10]: 13.2 µM (active) | Potency [2]: 0.118 µM (active) | Potency [3]: 1.32 µM (active) | Potency [4]: 0.833 µM (active) | Potency [6]: 6.62 µM (active) | Potency [7]: 2.64 µM (active) | Potency [9]: 0.833 µM (active)

c1ccc2c(Oc3nc(Nc4ccc(N5CCOCC5)cc4)c4ncn(C5CCCCC5)c4n3)cccc2c1
Potency [18]: inactive | Potency [11]: inactive | Potency [6]: 16.6 µM (active) | Potency [8]: 13.2 µM (active) | Potency [16]: inactive

O=C(O)c1ccc(Nc2ncc3c(n2)-c2ccc(Cl)cc2C(c2c(F)cccc2F)=NC3)cc1
Potency [13]: inactive | Potency [10]: 4.69 µM (active) | Potency [2]: 1.87 µM (active) | Potency [3]: 3.72 µM (active) | Potency [11]: 16.6 µM (active) | Potency [4]: 14.8 µM (active) | Potency [5]: inactive | Potency [6]: 0.296 µM (active) | Potency [12]: 14.8 µM (active) | Potency [17]: 0.743 µM (active) | Potency [8]: inactive | Potency [9]: 4.18 µM (active)

c1cncc(CN2CCC(n3ncc4c(N5CCOCC5)nc(-c5ccc6[nH]ccc6c5)nc43)CC2)c1
Potency [15]: 1.66 µM (active) | Potency [10]: 5.26 µM (active) | Potency [2]: 5.9 µM (active) | Potency [3]: 5.9 µM (active) | Potency [11]: 13.2 µM (active) | Potency [4]: 2.35 µM (active) | Potency [6]: 13.2 µM (active) | Potency [12]: 1.18 µM (active) | Potency [17]: inactive | Potency [7]: 4.69 µM (active) | Potency [8]: 7.43 µM (active) | Potency [16]: 2.96 µM (active) | Potency [9]: 0.332 µM (active)
